HCV inhibitor – HCV inhibition; Huh7.5.1 HCVcc-Cre infection, luciferase reporter, 44 h; Potency, µM (highest dose often 41.8 µM), inactives show at the highest dose activity change, negative = inhibition, usual class: inhibitors; hit rate 3.4% among 340,000; active means well fitted inhibition curve with a large enough effect; inconclusive means small, poorly fitted or top-dose-only effect, or another doubt; inactive means no such curve, though single readings can be large or run the other way; further: potency means the concentration at half of the fitted maximal effect
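Luciferase read-out (15 sec integration) after a 15 min room-temperature substrate step quantifies HCVcc-Cre infection. Cells, 1,000 per well, had compound added 4 h post-plating, then virus at ~0.5 moi, and were cultured 44 h.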
Vaccinia Venus – vaccinia inhibition (Venus reporter); Vaccinia virus Venus reporter expression, fluorescence; Potency, µM (highest dose often 36.5 µM), for the others: at the top dose activity change, negative = inhibition, hits mostly inhibitors; hit rate 0.46% among 330,000; calls by dose curve; tested in A549 cells; further: potency means the concentration at half of the fitted maximal effect; nearly all actives have a fitted effect of over 30% in size
VACV mCherry inh – vaccinia inhibition (mCherry reporter) | Potency, µM (titrated, usually from 36.5 µM), for inactives: top-dose activity change, negative = inhibition, usual class: inhibitors | hit rate 0.63% among 310,000 | Vaccinia virus mCherry reporter infection, fluorescence | AID 720579; calls by dose curve; tested in A549 cells; further: potency means the concentration at half of the fitted maximal effect; nearly all actives have a fitted effect of over 35% in size
LASV entry inh – Lassa virus entry inhibition; Potency, µM (doses to about 37.9 µM), for inactives: top-dose activity change, negative = inhibition, hits mostly inhibitors; Lassa virus pseudotype entry inhibition, cell reporter; hit rate 1.2% among 300,000; AID 540256; calls by dose curve; tested in HEK293 cells; further: potency means the concentration at half of the fitted maximal effect; nearly all actives have a fitted effect of over 50% in size
Marburg entry inh – inhibitors of Marburg virus binding or cell entry; Marburg virus pseudotyped entry inhibition, cell reporter; Potency, µM (top dose mostly 37.8 µM), inactives show at the top dose activity change, negative = inhibition, most hits filed as inhibitors; hit rate 1.8% among 300,000; AID 540276; calls by dose curve; tested in HEK293 cells; further: potency means the concentration at half of the fitted maximal effect
HCMV antiviral – human cytomegalovirus inhibition; HFF cells, HCMV-luciferase reporter, 72 h; stronger effect = lower value; activity change, negative = inhibition, % at 57.5 µM; hit rate 4.5% among 410,000; in the data active means activity change below about -60%; inconclusive means no clear call, values can overlap the other calls; inactive means above about -39%
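Steps: HFFs plated, 16 h 37C; compounds added; HCMV-luciferase added to MOI 1 PFU/cell; 72 h 37C; OneGlo reagent, 5 min room temperature; luminescence read, normalized to controls.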
* marks the source's active call; other numbers are inactive results; i = inactive; ? = inconclusive; nt = no result given; [ ] = dose if it differs, or a comment. A selection: hits, their analogues and other compounds. The true share with any hit is near 7.8%. On the % scale 0 is the no-effect control and ±100 the full control effect.

SMILES	HCV inhibitor	Vaccinia Venus	VACV mCherry inh	LASV entry inh	Marburg entry inh	HCMV antiviral
COc1ccc(-c2nc3cnccn3c2NCc2ccccc2)cc1SC1CCCCC1	10µM*	-21%	?	nt	nt	nt
COc1ccc(O)c(/C=N/NC(=O)c2ccc(OCc3cccc(Br)c3)cc2)c1	2.8µM*	nt	nt	?	?	-97*
COc1cc(N(C)C)c(OC)cc1/C=C1\Cc2ccccc2C1=O	nt	-6%	i	nt	nt	nt
Cc1nc(N2CCN(Cc3ccccc3)CC2)c(C#N)c2c1COC(C)(C)C2	11µM*	5%	nt	-14%	-24%	?
COc1ccccc1NC(=O)c1sc2ncn(Cc3cccc(C)c3)c(=O)c2c1C	6%	-6%	-3%	-29%	?	-102*
COc1ccc2sc(-c3ccc(N(C)C)cc3)c(C#CC(C)(C)O)c2c1	3.2µM*	?	-21%	nt	nt	20
COc1cccc([C@H]2Oc3ccc(OC)cc3/C(=N\OC[C@@H](C)[C@H](OCc3ccccc3)C(C)C)[C@@H]2O)c1	nt	nt	nt	nt	10%[14.2 µM]	nt
COc1ccc(NC(=O)CCc2ccccc2)cc1S(=O)(=O)N1CCCCC1	-13%	-14%	-24%	-18%	?	?
COc1cc(C(CC2=CCCCC2)NC(=O)C(F)(F)F)cc(OC)c1OC (centres undefined)	nt	nt	nt	nt	1%[14.2 µM]	nt
Cc1ccc(NC(=S)N2CCCC(c3nc4ccccc4[nH]3)C2)cc1 (centres undefined)	2.5µM*	nt	nt	-4%	-24%	-26
C=CCn1c(SCC(=O)NCC)nnc1-c1cc2c(s1)CCC(CC)C2 (centres undefined)	?	-24%	-29%	0%	0%	-68*
CCCCCCn1c(=O)c(C(=O)Nc2ncccc2O)c(O)c2ccccc21	-17%	nt	nt	nt	nt	-73*
CCn1c(CN2CCN(c3cccc(Cl)c3)CC2)nc2c1c(=O)[nH]c(=O)n2C	nt	-6%	-10%	?	-10%[46.1 µM]	-19
N#C/C(=C(/O)COC(=O)CCCNC(=O)c1ccc(Cl)cc1)c1nc2ccccc2[nH]1	-5%	10%	6%	?	?	-93*
Cc1ccc(C)c(OCCC(=O)Nc2ccc(S(=O)(=O)N3CCCC3)cc2)c1	8.9µM*	nt	nt	nt	nt	-29
Cc1cc(C)c(/C=C/c2onc(C)c2S(=O)(=O)N2CCC(C(=O)NCC(C)c3ccccc3)CC2)c(C)c1 (centres undefined)	nt	-9%[7.34 µM]	-11%[7.34 µM]	?	nt	43
CC(C)c1nnc(NC(=O)CC(=O)Nc2ccccc2C(=O)O)s1	15%	-18%	nt	6.3µM*	?	-28
COc1ccc(C2C(C#N)=C(N)N(c3sc4c(c3C#N)CCCC4)C3=C2C(=O)CC(C)(C)C3)cc1 (centres undefined)	7.9µM*	nt	nt	?	?	nt
Cc1ccccc1C1(CC(=O)N2CCCC(C)C2)CC(=O)N(Cc2cccnc2)C1=O (centres undefined)	nt	3%	-11%	nt	nt	nt
COc1ccc(NC(=S)Nc2ccc(C)c(S(=O)(=O)N3CCCCC3)c2)cc1	?	nt	nt	-4%	15µM*	nt
Cc1ccc(S(=O)(=O)N2CCOCC2)cc1C(=O)Nc1nc(-c2cccnc2)cs1	-15%	-4%	-27%	0%	6%	-16
CCN(C(=O)Cn1c(C(=O)OC)cc2sccc21)c1cccc(C)c1	nt	-10%	-16%	nt	-16%[46.1 µM]	-2
COc1ccc(CN([C@H](C)CO)S(=O)(=O)N(Cc2ccccc2)[C@H](CO)C(C)C)cc1	?	-24%	i	nt	nt	-10
C[n+]1c(-c2ccccc2)cc(-c2ccc(Cl)cc2)cc1-c1ccccc1	-20%	-6%	i	?	?	?
COc1ccc(O)c(C(=O)c2cnc3c(c2)c(=O)[nH]c(=O)n3C)c1	?	-13%	?	17%	0%	15
SMILES	HCV inhibitor	Vaccinia Venus	VACV mCherry inh	LASV entry inh	Marburg entry inh	HCMV antiviral
c1ccc(Nc2ccc3ccccc3c2)cc1	-20%	-9%	2%	nt	nt	?
CCC[C@@H](/C=C/C(=O)OC(C)(C)C)NC(=O)C(F)(F)F	nt	nt	nt	nt	nt	21
COc1cc(Nc2ncc3c(C)nc(-c4cccc(C(F)(F)F)c4)n3n2)cc(OC)c1OC	nt	nt	nt	10µM*	nt	nt
CCCc1cc(=O)oc2cc(OCC(=O)Nc3cc(C)on3)ccc12	9%	-9%	i	9%	-2%	-6
C=CCn1c(SCC(=O)Nc2cccnc2Cl)nnc1-c1ccccc1F	-6%	-7%	-23%	?	-7%	-65*
COc1ccc2sc(-c3ccc(SC)cc3)c(C#CCO)c2c1	2.8µM*	?	?	nt	nt	3
CCc1ccc(-n2nc(C)c3c(C)cc(=O)n(CC(=O)Nc4ccc(OC)c(OC)c4)c32)cc1	nt	4%	-12%	2%[46.1 µM]	nt	37
C#CC(C)(C)NS(=O)(=O)c1cc(-c2nnc(Nc3ccc(C)cc3)c3ccccc23)ccc1C	nt	?	?	?	?	-87*
CSc1ccc(CCNC(=O)c2cccc3c2C(=O)N(C2CCCCC2)C3)cc1	11µM*	nt	nt	nt	nt	nt
Cc1cc2cc(C#N)c(NCCNC(=S)NCCCN3CCOCC3)nc2cc1C	?	-30%	-29%	2%	7%[46.1 µM]	-28
S=C(Nc1ccc(Cl)cc1)NC1CCCCC1	-10%	-8%	-4%	?	-29%[46.1 µM]	-30
Cc1ccsc1C(=O)C1CCCN(Cc2cnc(N3CCOCC3)s2)C1 (centres undefined)	?	-13%	-22%	?	?	-33
CN(C)CCN(Cc1ccccc1)S(=O)(=O)c1ccc(-c2cc(C(F)(F)F)on2)s1	nt	-25%	i	-7%[46.1 µM]	nt	-100*
CCN(CC)C(=O)Cn1c(=O)n(CCCCCC(=O)NCc2ccc(C)cc2)c(=O)c2sccc21	nt	-13%	-25%	6%[46.1 µM]	16%[46.1 µM]	-7
COC(=O)C1=C(c2ccc(-c3ccccc3)c(F)c2)C[C@@H]2CC[C@H]1N2C(=O)NCc1cc(C)oc1C(F)(F)F	?	?	-15%	nt	nt	-8
CNS(=O)(=O)c1cc(-c2nnc(Nc3ccc(NC(C)=O)cc3)c3ccccc23)ccc1C	-29%	-1%	-6%	-4%	?	-66*
CCOc1ccc(NC(=S)NCc2ccc3[nH]c(C)cc3c2)cc1	11µM*	nt	nt	2.9µM*	2%	-13
Cc1cnn(-c2nc(-c3cccs3)cc(C(F)(F)F)n2)c1	10µM*	nt	nt	7%	1%	-25
COC(=O)C1=C(c2ccccc2OCc2ccccc2)C[C@@H]2CC[C@H]1N2C(=O)NCc1ccc(C(F)(F)F)cc1	10µM*	?	-14%	nt	2%	-3
CNC(=O)Oc1cccc(-c2cn3cc(OC(=O)NC)ccc3n2)c1	-21%	-10%	-21%	?	?	30

Compound activity from PubChem BioAssay.
